Measurements taken from PubChem BioAssay (NCI).
The panel holds about 83,000 compounds, 20% with a hit somewhere; the sample as a whole holds those more often.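 Cell lines were cultured in 96-well plates, exposed to a single compound concentration, and assessed for percent growth 48 hours later.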 Unmarked numbers belong to inactive results. Active and inactive are the calls of the source. How the source made its calls: active means growth percent below 10; inactive means the rest.

How the values were obtained:
Assay in all cases: NCI-60 one-dose screen, 48 h (100 = growth as untreated, 0 = no growth, -100 = all killed)
Details in all cases: 10 µM unless noted
T-47D breast = tested on: T-47D breast
BT-549 breast = tested on: BT-549 breast
SW-620 colon = tested on: SW-620 colon
MCF7 breast = tested on: MCF7 breast
HCT-116 colon = tested on: HCT-116 colon
HCC-2998 colon = tested on: HCC-2998 colon
KM12 colon = tested on: KM12 colon
MDA-MB-435 melanoma = tested on: MDA-MB-435 melanoma

| SMILES | growth (T-47D breast) | growth (BT-549 breast) | growth (SW-620 colon) | growth (MCF7 breast) | growth (HCT-116 colon) | growth (HCC-2998 colon) | growth (KM12 colon) | growth (MDA-MB-435 melanoma) |
| --- | --- | --- | --- | --- | --- | --- | --- | --- |
| COC(=O)c1ccc([N+](=O)[O-])c(C)c1 | 102% | 86.3% | 103% | 91% | 95.6% | 106% | 99.8% | – |
| N#CC1(O)CCCCC1 | 103% | 93.9% | 110% | – | 103% | – | 102% | 99.3% |
| BrCc1cccc(C[P+](c2ccccc2)(c2ccccc2)c2ccccc2)c1 | 28.2% | 93.1% | 25.4% | 53.3% | 22.2% | 33.1% | 30.2% | – |
| CN(C)c1ccc(/C=C/C(=O)c2ccc(NC(N)=O)cc2)cc1 | 82% | 91.7% | – | 58.4% | 75.4% | 105% | 98.5% | 93.8% |
| O=C(O)C1CCCN1C(=O)OCc1ccccc1 (stereo unspecified) | 102% | 85.8% | 111% | 90% | 107% | – | 113% | 102% |
| CC(=O)O[C@H]1CC[C@]2(C)C3=C(C(=O)C[C@H]2C1(C)C)[C@]1(C)CC[C@H]([C@H](C)CCC(=O)O)[C@@]1(C)CC3=O | 91.5% | 93.9% | 85.5% | 89.6% | 99.2% | 102% | 106% | – |
| COc1ccc(/C=C\C(=O)/C=C/c2ccc(OC)cc2)cc1 | 80.1% | 48.5% | – | 11% | -96.6% (active) | -16% (active) | 4.59% (active) | -30.4% (active) |
| NNC(=O)c1ccccc1N | 103% | 121% | 103% | 101% | 99.3% | – | 105% | 114% |
| Cc1cc2c(C(C)C)c(O)c(O)c(C=Nc3ccccc3[N+](=O)[O-])c2c(O)c1-c1c(C)cc2c(C(C)C)c(O)c(O)c(C=Nc3ccccc3[N+](=O)[O-])c2c1O | 83.1% | 94% | 96.3% | 91.2% | 73.7% | 79.5% | 47.7% | – |
| O=C(c1ccccc1)c1ccc(-c2ccc(O)cc2)cc1 | 50.6% | 52.3% | 45.4% | 23.3% | 59.4% | – | 35.2% | 9.71% (active) |
| CNc1ccccc1C(N)=O | 98.1% | 101% | – | 92.7% | 96.8% | 106% | 101% | 105% |
| Cc1c(Cl)cccc1NC(=S)NC(=O)c1ccccc1 | 64.8% | 115% | 106% | 53.3% | 106% | – | 89.6% | 101% |
| CC(C)(C)NCCC(O)c1cc(C(F)(F)F)nc2c(C(F)(F)F)cccc12 (stereo unspecified) | 86.8% | 86.5% | 89.6% | 92.6% | 56.8% | – | 58.7% | 82.3% |
| O=C1C=Cc2ccccc2/C1=C/c1[nH]c(=O)[nH]c1O | 39.6% | 20.6% | 22% | 12.9% | 17.2% | – | 40.2% | -6.05% (active) |
| CCCCn1cnc2c(=O)[nH]cnc21 | 97.8% | 105% | 117% | 98.2% | 107% | 117% | 132% | – |
| Cc1ccc(NC(=S)N2CCOCC2)cc1C | 92.1% | 102% | 109% | 104% | 89.5% | 109% | 101% | – |
| CCOC(=O)C(CCC#N)(CCC#N)C(=O)OCC | 112% | 98% | 100% | 91.4% | 97.3% | 97.6% | 106% | – |
| Clc1ccc(C(SCc2ccccc2)SCc2ccccc2)cc1 | 79% | 103% | 89.4% | 93.8% | 76.3% | 120% | 85.1% | – |
| CC(=O)OCC1OC(n2cnc3c(=S)nc(N)[nH]c32)C(OC(C)=O)C1OC(C)=O (stereo unspecified) | 54.4% | 79.4% | 82.9% | 60.7% | 43.3% | – | 86.3% | 99.3% |
| NS(=O)(=O)c1cc(=O)[nH]c(=O)[nH]1 | 113% | – | 109% | 101% | 105% | 121% | 104% | 105% |
| ON1CCCC1 | 98.6% | 96.7% | 101% | 95% | 97.4% | 98.8% | 110% | – |
| Cc1ccc2nc(N)nnc2c1 | 108% | – | 95.1% | 104% | 108% | 103% | 103% | 106% |

| SMILES | growth (T-47D breast) | growth (BT-549 breast) | growth (SW-620 colon) | growth (MCF7 breast) | growth (HCT-116 colon) | growth (HCC-2998 colon) | growth (KM12 colon) | growth (MDA-MB-435 melanoma) |
| --- | --- | --- | --- | --- | --- | --- | --- | --- |
| CCOC(OCC)C(=O)c1ccccc1 | 103% | 101% | 92.3% | 94.4% | 108% | 112% | 99.4% | – |
| CCC12OC(COc3ccccc3)CN1CCN2c1ccccc1 (stereo unspecified) | 90.4% [100 µM] | 105% [100 µM] | 103% [100 µM] | 92.5% [100 µM] | 102% [100 µM] | – | 98.9% [100 µM] | – |
| CCC(C)C1CCC(O)CC1 (stereo unspecified) | 104% | 98.5% | 107% | 100% | 101% | – | 105% | – |
| CN(C)c1ccc2nc3ccc(=[N+](C)C)cc-3oc2c1 | 14.4% | 63.2% | 9.01% (active) | -30.4% (active) | 6.48% (active) | 43.3% | 35.1% | – |
| Oc1cc(O)c2c(c1)O[C@H](c1ccc(O)c(O)c1)[C@@H](O)C2 | 104% | – | 106% | 104% | 109% | 108% | – | 104% |
| O=C(Nc1c(Cl)cc(Cl)cc1Cl)ON=C1CCCCC1 | 98.6% | 113% | 114% | 102% | 107% | 117% | 96.5% | – |
| CCCC(=O)c1cccs1 | 86.6% | 101% | 101% | 94.3% | 100% | – | 105% | – |
| CN(C)c1ccc(O)c2c1CC1CC3C(N(C)C)C(=O)C(C(N)=O)=C(O)C3(O)C(=O)C1=C2O (stereo unspecified) | 50.5% | 29.2% | 47.8% | 53.4% | 34.1% | 49.7% | 50% | – |
| CNc1ccccc1C(=O)N/N=C/C=C/c1ccccc1 | 29.5% | – | 20.2% | 12.2% | 21.6% | 42.2% | 22.2% | -43.1% (active) |
| Cc1nc(C)c(C(=O)O)cc1C(=O)O | 122% | – | 109% | 109% | 111% | 101% | 117% | 110% |
| O=[N+]([O-])c1c(Cl)ncnc1Cl | 117% | 106% | 95.3% | 95.2% | 115% | 121% | 102% | – |
| NNc1ncnc2nc[nH]c12 | 62.2% | 85% | 41.6% | 33% | 24% | – | 46% | – |
| Nc1nc2nnc(-c3ccccc3)c(-c3ccccc3)n2n1 | 84.7% | – | 97.9% | 98.7% | 102% | 93.1% | 132% | 106% |
| COC1OC(COC(C)=O)C(OC(C)=O)C(OC(C)=O)C1OC(C)=O (stereo unspecified) | 91.7% | 101% | 109% | 93% | 87.4% | 101% | 106% | – |
| Nc1cccc2cccc(O)c12 | 102% | – | 67.4% | 79.9% | 78.8% | 95.8% | 128% | 108% |
| O=C1NCC2CCCC1C2 (stereo unspecified) | 118% | 98.3% | 120% | – | 101% | 93.1% | 107% | – |
| Cc1ccc(NC(=O)c2ccccc2Cl)cc1 | 112% | – | 109% | 99.4% | 114% | 124% | 105% | 109% |
| COc1cc(N)c2ncccc2c1Cl | 101% | – | 109% | 104% | 95.3% | 106% | 117% | 111% |
| Cc1cc(Cc2ccccc2)c(O)c(Cc2ccccc2)c1 | 85.3% | – | 102% | 105% | 73.5% | 101% | 90.5% | 98.1% |
| Nc1c(O)c(S(=O)(=O)O)c(O)c2c1C(=O)c1ccccc1C2=O | 23.5% | 40% | 15.6% | 13.8% | 7.87% (active) | 31.8% | 5.95% (active) | – |
| CCCCN(C(=O)CC)c1ccccc1 | 110% | – | 98.7% | 100% | 99.8% | 112% | 102% | 108% |
| CCCC(=O)CC(=O)c1ccccc1 | 96.1% | 101% | 105% | 97.2% | 94.8% | 99.1% | 102% | – |
